Results on 47 compounds are retold here after PubChem BioAssay AID1508649 (National Center for Advancing Translational Sciences (NCATS), 2021).

Screen size: about 43,000 compounds; about 830 (1.9%) were called active. About 30% were inconclusive and are not listed. For the sample, actives were picked, then their nearest neighbours and some compounds at random. Unmarked numbers belong to inactive results. Rule for the calls: active = clear falling dose curves in both reporters; inconclusive = both reporters move, but less clearly or upward; inactive = either reporter flat; the % is the NLuc reporter signal.
% is set by controls: 0 for no effect and ±100 for the full control effect; potency is the fitted concentration of half-maximal effect.

A short description of this assay: Cell-based coincidence reporter assay to measure PMP22 gene transcription in S16 Pmp22-F2sN cells - Primary screen. As to conditions: S16 Pmp22-F2sN Schwann cells (luciferase reporters placed in the Pmp22 gene), FLuc/NLuc coincidence luminescence, 24 h; series mostly up to 57.5 µM; activity change, negative = inhibition: at the top concentration. The text has this:
Assay Provider: Jim Inglese Ph.D. National Center for Advancing Translational Science, National Institutes of Health, Rockville, MD CMT is a heterogeneous group of neurological disorders that affect approximately 1 in 2,500 people. In particular, the most common form of CMT, CMT1A is genetically linked to the duplication of the PMP22 gene which leads to Schwann cell overexpression, thus manifesting itself as a typical case of dose-sensitive diseases. To identify small molecule compounds that can mediate the expression of PMP22 we developed a phenotypic assay screening strategy by utilizing genome editing techniques to construct Schwann cell lines containing novel reporter technology to monitor the transcriptional or translational regulation of PMP22. For high sensitivity we use a bioluminescent reporter system embedded in the 3' UTR of the PMP22 gene (S16(c9) Pmp22-F2sN) to identify compounds that inhibit gene expression. […] We can further discriminate the effect of all transcriptionally active molecules on PMP22 translation or stability with an assay that incorporates a short NLuc peptide (HiBiT) at the C-terminus of expressed PMP22 (S16(f8) PMP22-HiBiT) allowing alpha complementation and luminescence detection of membrane-associated PMP22 protein. These assays were screened against the NCATS Sytravon Library Collection. Miniaturization of these assays to 1536-well plate format for quantitative high throughput screening (qHTS) yielded rich data sets immediately from the qHTS assay (S16(c9) Pmp22-F2sN), when compared with data from a cell viability assay (Cell TiterGlo) to identify compounds that decreased the output signals through cellular toxicity to streamline the selection process of actives for subsequent characterization using the HiBiT assay (S16(f8) PMP22-HiBiT).
Cell-based coincidence reporter assay to measure PMP22 gene transcription in S16 Pmp22-F2sN cells PROTOCOL TABLE (format as described by Inglese J, Shamu CE and Guy RK. 2007) SEQUENCE No. (e.g., 1, 2, 3, etc.); […] (e.g., Cells, Incubation, Reagent, etc.); VALUE and DESCRIPTION. 1. Cells. Add 500-1,000 cells in 4 uL in growth media (DMEM High Glucose, No Phenol Red media + 10% heat-inactivated FBS + 1% Pen/Strep supplemented media) per well into Greiner 1536-well white/solid bottom high base, TC-treated plates. 2. Compounds. Library compounds and controls added at 23nL per well, transferred by Pin Tool. 3. Incubation. Incubate plates at 37C, 5% CO2, 95% RH for 24 h. 4. Reagent. Add 3.5uL Nano-Glo Dual-Luciferase Reporter Assay System reagent 1: Lysis and FLuc reagent per well of Greiner 1536-well plates. 5. Incubation. Incubate plates at room temperature for 10 min., protect from light. 6. Detector. FLuc luminescence measured using CCD-based camera (Viewlux). 7. Reagent. Add 3.5uL Nano-Glo Dual-Luciferase Reporter Assay System reagent 2: Stop&Glo reagent per well of Greiner 1536-well plates. 8. Incubation. Incubate plates at room temperature for 10 min., protect from light. 9. Detector. NLuc luminescence measured using CCD-based camera (Viewlux). NOTES (numbers refer to Sequence numbers above; values are from representative experiments) 6. Luminescence Read #1 (FLuc): Clear filter; Exposure = 10 sec, Gain = High, Speed = Slow, Binning = 2X 9. Luminescence Read #2 (NLuc): Clear filter; Exposure = 1 sec, Gain = High, Speed = Slow, Binning = 2X REFERENCES: 1. Inglese J, Shamu CE and Guy RK, Reporting data from high throughput screening of small molecule libraries, Nature Chemical Biology, 2007, 3(8): 438-441. doi.org/10.1038/nchembio0807-438 2. Yasgar A, Shinn P, Jadhav A, Auld DS, Michael S, Zheng W, Austin CP, Inglese J and Simeonov A, Compound Management for Quantitative High-Throughput Screening. J. Assoc. Lab. Auto., 2008, 13: 79-89. doi: 10.1016/j.jala.2007.12.004
With `Cc1ccc(C)c2sc(NC(=O)c3ccc(S(=O)(=O)N4CCCC4)cc3)nc12`, the “activity change, negative = inhibition” value is -6.67%.
On the same count and under the same terms, the result for `CCOc1ccc(NC(=O)C2CCN(S(=O)(=O)c3cc(-c4noc(C)n4)ccc3C)CC2)cc1` reads -42.5%; that for `COc1ccc(OC)c(CCNC(=O)CCCn2c(=O)c3cccn3c3cccnc32)c1`, -47.8%; that for `COc1cc(OC)c(NC(=O)c2nc(-c3ccncc3)no2)cc1Cl`, -11.9%.
Take `COc1cc(OC)cc(-c2nc3nc(C)c(CCC(=O)Nc4ccc(C)cc4)c(C)n3n2)c1`: the “activity change, negative = inhibition” value is 1.75%.
Take `O=C(c1ccc2c(c1)N(Cc1ccc(F)cc1)C(=O)c1ccccc1S2(=O)=O)N1CCN(c2ccccn2)CC1`: the Potency is 15.6 µM (active).
As to `CCS(=O)(=O)c1ncc(N(Cc2ccc(F)cc2)Cc2ccco2)c(C(=O)Nc2cc(C)ccc2C)n1`, the “activity change, negative = inhibition” value was 1.94%.
The same measure, in the same setting: the result for `Cc1cccc(NC(=O)CN(c2ccc(C(C)C)cc2)S(=O)(=O)c2c(C)nn(C)c2C)c1C` reads -1.83%; that for `COc1cc(NC(=O)C2CCN(c3cnccn3)CC2)cc(OC)c1`, -10.2%; that for `O=C(Cn1ncc2c3ccccc3n(Cc3ccccc3)c2c1=O)NCc1ccccn1`, -17.6%.
On the same count and under the same terms, the result for `Cc1cc(-c2ccccc2)n2nc(-c3ccccc3)cc2n1` reads 24.1%; that for `COc1cccc(CNC(=O)c2nnn(CC(=O)Nc3cc(Cl)ccc3C)c2N)c1`, -26.4%.
Turning to `O=C(CSc1nnc(-c2ccccc2F)o1)Nc1cccc(C(F)(F)F)c1`, the “activity change, negative = inhibition” value is 5.33%.
Same read-out and setting: the result for `Cc1cccc(NC(=O)Cn2cc(S(=O)(=O)Cc3ccccc3Cl)c3ccccc32)c1` reads -23.6%.
As to `COc1ccc(CNC(=O)CSc2nc3ccccc3nc2Cc2ccccc2)cc1`, the “activity change, negative = inhibition” value is 0.264%.
`COc1ccc(NC(=O)c2oc3ccc(S(=O)(=O)N4CCOCC4)cc3c2C)cc1`: the “activity change, negative = inhibition” value was 14.2%.
On the same count and under the same terms, the result for `O=C(Nc1ccc(F)cc1F)c1ccc2c(=O)n3c(nc2c1)CCCCC3` reads -12.8%; that for `CCc1ccc(S(=O)(=O)n2ccnc2)cc1`, 0.251%.
For `COc1cc(C)ccc1OCCSc1nc2ccc(NC(=O)c3ccc(C)cc3)cc2s1`, the “activity change, negative = inhibition” value is -8.04%.
For the compound `O=C(CCc1nc(CN2CCN(S(=O)(=O)c3ccc(F)cc3)CC2)no1)N1CCCCC1`, the “activity change, negative = inhibition” value was -12.7%.
Turning to `CCCN1C(=O)C(O)(CC(=O)c2ccc(CC)cc2)c2cc(Br)ccc21` (configuration not stated), the Potency was 12.6 µM (active).
`CC1=Nc2cc(C(=O)NCc3ccc(C)cc3)ccc2Sc2ccc(Cl)cc21`: the “activity change, negative = inhibition” value is -6.27%.
On to `CCOC(=O)C1=C(c2ccccc2)Nc2ncnn2C1c1ccc(Cl)cc1` (configuration not stated), for which the “activity change, negative = inhibition” value was -19.3%.
With `COc1ccc(-n2nc(C(=O)NCCc3ccc(Cl)cc3)c3c4ccccc4n(C)c3c2=O)cc1Cl`, the “activity change, negative = inhibition” value is -8.53%.
In the case of `CC(=O)N1CCCc2cc(S(=O)(=O)N3CCCC(C(=O)N4CCN(c5cccc(Cl)c5)CC4)C3)ccc21` (configuration not stated), the Potency was 10 µM (active).
As for `CCCn1c2ccccc2c2cnn(CC(=O)NCCCOC(C)C)c(=O)c21`, the “activity change, negative = inhibition” value was -4.77%.
As to `CCOC(=O)c1c(C)[nH]c(CCC(=O)NCCCN2CCN(c3cccc(Cl)c3)CC2)c1C`, the Potency was 17.9 µM (active).
Turning to `COc1ccc(C2Sc3ccccc3NC3=C2C(=O)c2ccccc23)c(OC)c1OC` (configuration not stated), the Potency was 7.27 µM (active).
With `O=C(CSc1oc(-c2ccco2)nc1S(=O)(=O)c1ccc(Cl)cc1)c1ccccc1`, the “activity change, negative = inhibition” value was -14.8%.
On to `COc1cccc(NC(=O)N(Cc2cn(C)c3ccccc23)C2CCCCCC2)c1`, for which the Potency was 10.6 µM (active).
With `CCc1ccc(C2CC(=O)c3c([nH]c(C(=O)OCc4ccc(C)cc4)c3C)C2)cc1` (configuration not stated), the Potency is 10 µM (active).
Consider `Cc1cc(C)nc(NS(=O)(=O)c2ccc(NC(=O)c3cc(=O)c4ccc(C)c(C)c4o3)cc2)n1`, for which the “activity change, negative = inhibition” value is -33.5%.
For `COc1ccc(/C=C/c2noc(-c3ccccc3O)n2)cc1OC`, the “activity change, negative = inhibition” value was -88.6%.
Same read-out and setting: the result for `O=S(=O)(c1ccc2nc(NCc3ccccc3Cl)ccc2c1)N1CCCCC1` reads -32.7%; that for `COc1ccc(NC(=O)C2CCN(c3ccc(Sc4ccc(C)cc4)nn3)CC2)c(OC)c1`, -27.1%.
For `Cc1ccccc1C(=O)Nc1sc2c(c1C(=O)N1CCC(C)CC1)CCCC2`, the “activity change, negative = inhibition” value is -10.7%.
As for `Cc1cc(C)cc(NC(=O)CCS(=O)(=O)c2cc3c4c(c2)CCN4C(=O)CC3)c1`, the “activity change, negative = inhibition” value is -4.74%.
As to `Fc1cccc(-n2ncc3c2ncn2nc(-c4ccccc4Cl)nc32)c1`, the “activity change, negative = inhibition” value was 1.98%.
For `CC(=O)c1ccc(N2CCN(C3C(=O)c4ccccc4N3C(C)=O)CC2)cc1` (configuration not stated), the “activity change, negative = inhibition” value was 6.64%.
As to `CCc1ccc(Nc2nn3c(=O)c4cc5c(cc4nc3s2)OCO5)cc1`, the “activity change, negative = inhibition” value is -6.98%.
For the compound `COc1ccc(C(=O)N2CCC(c3nc4ccccc4o3)CC2)cc1`, the “activity change, negative = inhibition” value was -2.94%.
Same read-out and setting: the result for `CCOCCCNC(=O)c1cc2c(=O)n3ccccc3nc2s1` reads -12.9%.
For `O=c1cc(COc2cccc(C(F)(F)F)c2)nc2sc3c(n12)CCCC3`, the “activity change, negative = inhibition” value is -19.3%.
Same read-out and setting: the result for `COC(=O)c1cc2occc2n1Cc1nc(-c2ccc(C)cc2)oc1C` reads -7.42%.
On the same count and under the same terms, the result for `COc1cccc(NC(=O)N2CCN(C(=O)c3nsc4ccccc34)CC2)c1` reads -15.2%; that for `CC1=C(C(=O)OCc2ccc(C)cc2)C(c2c(Cl)cccc2Cl)CC(=O)N1` (configuration not stated), -9.76%; that for `CCSc1ncc(Cl)c(C(=O)Nc2cc(C)ccc2C)n1`, 4.67%.
